Legend:
Experiment in all cases: log2 ratio of Biotin-Ahx-Ub-VS probe labelling (fragment/DMSO); higher = less target engagement (more negative = stronger competition), active = hit call of the paper (q ≤ 0.05, log2 ratio ≤ -1)
Details in all cases: compound concentration: 200 uM; treatment time: 3 h
OTUD6B = target: T1, OTUD6B (UniProt Q8N6M0)
T1 sequence (whole entry): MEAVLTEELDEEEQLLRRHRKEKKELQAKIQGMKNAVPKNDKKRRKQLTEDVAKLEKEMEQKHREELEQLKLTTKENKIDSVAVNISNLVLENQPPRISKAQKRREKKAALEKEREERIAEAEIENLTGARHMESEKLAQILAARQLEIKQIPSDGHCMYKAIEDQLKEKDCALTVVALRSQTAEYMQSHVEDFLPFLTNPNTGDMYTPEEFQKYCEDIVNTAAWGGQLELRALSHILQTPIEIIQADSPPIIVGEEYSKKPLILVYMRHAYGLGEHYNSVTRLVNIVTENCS
Method in brief: (§1)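 Each value is an average log2 ratio of fragment to vehicle, tested by unpaired t-test. The underlying Spectronaut label-free quantities were global-median-normalised, and only proteins with ≥2 unique peptides were included. Triplicate HEK293T lysate samples (495 µg) were exposed to fragment at 200 µM or vehicle for 3 h, then to Biotin-Ahx-Ub-VS at 0.5 µM final for 1 h, before NeutrAvidin enrichment of labelled DUBs, LysC and trypsin digestion, and diaPASEF LC-MS/MS.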

OTUD7B = target: T2, OTUD7B (UniProt Q6GQQ9)
T2 sequence (whole entry): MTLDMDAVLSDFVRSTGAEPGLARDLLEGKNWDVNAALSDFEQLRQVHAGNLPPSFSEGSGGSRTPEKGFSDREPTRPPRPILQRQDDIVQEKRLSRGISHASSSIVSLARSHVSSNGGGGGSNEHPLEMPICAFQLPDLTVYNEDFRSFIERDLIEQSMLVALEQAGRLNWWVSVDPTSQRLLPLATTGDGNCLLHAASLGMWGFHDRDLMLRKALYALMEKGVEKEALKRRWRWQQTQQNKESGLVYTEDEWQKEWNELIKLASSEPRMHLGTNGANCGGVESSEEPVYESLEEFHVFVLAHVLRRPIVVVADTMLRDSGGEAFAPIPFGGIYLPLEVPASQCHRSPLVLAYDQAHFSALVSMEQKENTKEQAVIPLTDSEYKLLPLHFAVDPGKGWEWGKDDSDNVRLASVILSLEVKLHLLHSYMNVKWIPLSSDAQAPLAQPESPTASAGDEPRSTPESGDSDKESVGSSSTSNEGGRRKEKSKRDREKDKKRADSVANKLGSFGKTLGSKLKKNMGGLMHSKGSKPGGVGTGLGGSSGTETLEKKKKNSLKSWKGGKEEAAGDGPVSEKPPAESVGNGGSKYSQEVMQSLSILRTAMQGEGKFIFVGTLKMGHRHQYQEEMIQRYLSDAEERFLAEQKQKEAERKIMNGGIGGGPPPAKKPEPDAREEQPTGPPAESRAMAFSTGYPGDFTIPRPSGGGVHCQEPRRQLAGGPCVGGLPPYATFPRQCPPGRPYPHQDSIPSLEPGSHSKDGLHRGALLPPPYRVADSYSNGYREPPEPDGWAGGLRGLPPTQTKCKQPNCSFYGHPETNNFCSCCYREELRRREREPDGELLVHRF
Method in brief: as §1

PRPF8 = PRPF8 (UniProt Q6P2Q9)
Method in brief: as §1

PSMD7 = target: T3, PSMD7 (UniProt P51665)
T3 sequence (whole entry): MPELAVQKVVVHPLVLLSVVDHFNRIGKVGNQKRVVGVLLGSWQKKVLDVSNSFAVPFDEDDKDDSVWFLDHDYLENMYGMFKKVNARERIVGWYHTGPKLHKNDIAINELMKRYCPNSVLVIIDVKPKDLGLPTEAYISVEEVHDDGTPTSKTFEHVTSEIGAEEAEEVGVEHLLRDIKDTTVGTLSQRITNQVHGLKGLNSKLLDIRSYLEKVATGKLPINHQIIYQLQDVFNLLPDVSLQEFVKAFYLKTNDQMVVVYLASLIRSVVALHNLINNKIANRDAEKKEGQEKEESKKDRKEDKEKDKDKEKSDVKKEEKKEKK
Method in brief: as §1

UCHL1 = UCHL1 (UniProt P09936)
Method in brief: as §1

UCHL3 = target: T4, UCHL3 (UniProt P15374)
T4 sequence (whole entry): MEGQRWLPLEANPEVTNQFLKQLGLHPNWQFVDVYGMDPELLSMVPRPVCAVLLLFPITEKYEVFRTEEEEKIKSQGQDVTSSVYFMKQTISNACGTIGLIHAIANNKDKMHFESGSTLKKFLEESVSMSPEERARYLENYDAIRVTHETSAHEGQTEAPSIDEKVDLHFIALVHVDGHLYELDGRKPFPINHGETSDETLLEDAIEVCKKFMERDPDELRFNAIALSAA
Method in brief: as §1

UCHL5 = target: T5, UCHL5 (UniProt Q9Y5K5)
T5 sequence (whole entry): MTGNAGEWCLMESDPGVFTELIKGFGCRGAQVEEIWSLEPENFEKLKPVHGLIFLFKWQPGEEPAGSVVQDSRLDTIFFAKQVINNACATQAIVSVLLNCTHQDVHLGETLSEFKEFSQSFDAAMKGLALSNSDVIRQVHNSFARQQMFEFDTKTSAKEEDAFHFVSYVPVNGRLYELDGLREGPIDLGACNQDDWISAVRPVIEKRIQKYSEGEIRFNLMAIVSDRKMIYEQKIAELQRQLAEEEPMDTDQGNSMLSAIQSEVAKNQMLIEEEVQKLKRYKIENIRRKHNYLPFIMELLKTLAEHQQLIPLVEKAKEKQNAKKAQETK
Method in brief: as §1

USP10 = USP10 (UniProt Q14694)
Method in brief: as §1

USP15 = target: T6, USP15 (UniProt Q9Y4E8)
T6 sequence (whole entry): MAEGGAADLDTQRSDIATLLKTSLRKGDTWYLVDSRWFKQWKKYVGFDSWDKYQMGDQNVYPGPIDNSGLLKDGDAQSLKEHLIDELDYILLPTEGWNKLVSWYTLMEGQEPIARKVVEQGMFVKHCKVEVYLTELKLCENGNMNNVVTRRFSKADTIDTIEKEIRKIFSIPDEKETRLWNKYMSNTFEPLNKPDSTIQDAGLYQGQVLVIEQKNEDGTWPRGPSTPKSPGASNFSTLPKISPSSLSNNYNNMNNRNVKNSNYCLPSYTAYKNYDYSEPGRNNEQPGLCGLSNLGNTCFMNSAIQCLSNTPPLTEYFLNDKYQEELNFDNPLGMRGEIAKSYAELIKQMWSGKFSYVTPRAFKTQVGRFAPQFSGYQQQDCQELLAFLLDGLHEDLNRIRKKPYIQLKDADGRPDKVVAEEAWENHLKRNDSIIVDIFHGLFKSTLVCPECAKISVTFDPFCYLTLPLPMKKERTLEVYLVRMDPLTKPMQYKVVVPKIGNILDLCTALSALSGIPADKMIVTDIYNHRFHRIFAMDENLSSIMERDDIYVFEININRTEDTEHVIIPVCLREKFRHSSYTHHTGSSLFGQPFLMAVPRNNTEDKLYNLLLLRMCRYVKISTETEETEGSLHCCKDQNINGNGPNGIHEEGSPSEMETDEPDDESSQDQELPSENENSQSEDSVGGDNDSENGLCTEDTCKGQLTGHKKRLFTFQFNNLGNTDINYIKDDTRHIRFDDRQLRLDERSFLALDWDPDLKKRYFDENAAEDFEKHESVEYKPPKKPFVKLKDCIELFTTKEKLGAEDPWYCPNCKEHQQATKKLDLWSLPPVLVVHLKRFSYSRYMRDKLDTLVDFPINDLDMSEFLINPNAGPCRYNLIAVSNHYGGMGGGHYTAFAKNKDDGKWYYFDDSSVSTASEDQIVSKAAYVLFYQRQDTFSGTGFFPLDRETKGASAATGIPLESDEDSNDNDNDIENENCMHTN
Method in brief: as §1

USP16 = USP16 (UniProt Q9Y5T5)
Method in brief: as §1

Measured: log2 ratio of Biotin-Ahx-Ub-VS probe labelling

Chain of UCHL1 (P09936 whole entry, looked up): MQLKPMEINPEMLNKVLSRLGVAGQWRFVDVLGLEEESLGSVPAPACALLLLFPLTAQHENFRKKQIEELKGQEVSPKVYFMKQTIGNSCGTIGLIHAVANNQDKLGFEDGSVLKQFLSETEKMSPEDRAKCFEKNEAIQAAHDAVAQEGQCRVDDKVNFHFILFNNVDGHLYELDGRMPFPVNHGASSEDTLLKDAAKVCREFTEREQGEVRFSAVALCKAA
Chain of USP10 (Q14694 whole entry): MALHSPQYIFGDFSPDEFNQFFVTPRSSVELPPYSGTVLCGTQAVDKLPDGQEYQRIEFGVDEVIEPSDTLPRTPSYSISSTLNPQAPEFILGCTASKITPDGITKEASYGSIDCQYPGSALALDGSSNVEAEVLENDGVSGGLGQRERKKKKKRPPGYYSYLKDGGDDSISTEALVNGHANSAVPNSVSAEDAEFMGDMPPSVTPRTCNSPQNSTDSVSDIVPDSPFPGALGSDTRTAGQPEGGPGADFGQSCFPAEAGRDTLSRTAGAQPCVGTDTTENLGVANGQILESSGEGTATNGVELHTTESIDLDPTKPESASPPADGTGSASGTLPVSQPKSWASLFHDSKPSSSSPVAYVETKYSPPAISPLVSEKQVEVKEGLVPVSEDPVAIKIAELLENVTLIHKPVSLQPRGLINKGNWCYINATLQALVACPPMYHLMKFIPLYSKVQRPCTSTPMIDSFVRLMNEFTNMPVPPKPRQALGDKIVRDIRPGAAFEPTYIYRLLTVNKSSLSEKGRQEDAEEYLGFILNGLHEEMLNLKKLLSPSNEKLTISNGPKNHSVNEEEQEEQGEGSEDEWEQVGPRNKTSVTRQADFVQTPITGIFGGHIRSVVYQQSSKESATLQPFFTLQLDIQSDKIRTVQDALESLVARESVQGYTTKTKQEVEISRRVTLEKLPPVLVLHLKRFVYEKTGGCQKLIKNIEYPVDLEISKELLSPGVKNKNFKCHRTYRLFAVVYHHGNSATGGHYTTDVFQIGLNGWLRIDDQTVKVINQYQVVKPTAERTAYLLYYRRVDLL
Chain of USP16 (Q9Y5T5 whole entry, looked up): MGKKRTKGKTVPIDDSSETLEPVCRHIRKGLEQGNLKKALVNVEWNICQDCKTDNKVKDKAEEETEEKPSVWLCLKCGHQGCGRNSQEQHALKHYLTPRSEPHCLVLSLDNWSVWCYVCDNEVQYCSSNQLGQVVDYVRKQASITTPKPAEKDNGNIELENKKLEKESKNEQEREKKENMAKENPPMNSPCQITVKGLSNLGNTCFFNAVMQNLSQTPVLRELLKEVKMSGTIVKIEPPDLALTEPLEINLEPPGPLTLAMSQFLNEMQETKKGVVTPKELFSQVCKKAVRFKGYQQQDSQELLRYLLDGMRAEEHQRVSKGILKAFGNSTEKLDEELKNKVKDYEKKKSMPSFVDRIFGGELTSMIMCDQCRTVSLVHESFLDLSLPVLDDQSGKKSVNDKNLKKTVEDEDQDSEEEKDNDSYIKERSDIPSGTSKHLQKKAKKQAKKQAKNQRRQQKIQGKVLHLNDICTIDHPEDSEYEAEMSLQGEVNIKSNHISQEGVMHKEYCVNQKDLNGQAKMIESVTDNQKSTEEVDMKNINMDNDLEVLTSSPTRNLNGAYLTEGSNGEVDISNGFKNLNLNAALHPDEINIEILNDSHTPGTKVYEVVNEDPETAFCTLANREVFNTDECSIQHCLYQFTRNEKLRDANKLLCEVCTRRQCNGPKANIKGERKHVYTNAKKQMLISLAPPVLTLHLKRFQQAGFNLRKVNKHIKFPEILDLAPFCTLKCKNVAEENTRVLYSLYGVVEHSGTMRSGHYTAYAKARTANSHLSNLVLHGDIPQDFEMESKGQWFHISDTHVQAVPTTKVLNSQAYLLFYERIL

CN(CCC(O)c1ccc(Br)cc1)C(=O)CCl (stereo not given)
inactive: OTUD6B -0.0417 | PRPF8 0.169 | PSMD7 -0.221 | UCHL3 -0.26 | UCHL5 -0.331 | USP10 -0.142 | USP15 -0.337 | USP16 0.00689
active: OTUD7B -1.37 | UCHL1 -1.61
